Test results reported in PubChem BioAssay (NCI).
The panel holds about 83,000 compounds, 20% with a hit somewhere; the sample as a whole holds those more often.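 Plates (96-well) were seeded with cells, treated with compound at one concentration, and incubated for 48 hours before percent growth was determined.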 A number with no mark means an inactive call. Active and inactive are the calls of the source. The calls were made as follows: active = growth percent below 10; inactive = the rest.

Key:
Assay in all cases: NCI-60 one-dose screen, 48 h (100 = growth as untreated, 0 = no growth, -100 = all killed)
Conditions in all cases: 10 µM unless noted
DU-145 prostate = system: DU-145 prostate
K-562 leukemia = system: K-562 leukemia
MALME-3M melanoma = system: MALME-3M melanoma
MDA-MB-231 breast = system: MDA-MB-231 breast
RXF 393 renal = system: RXF 393 renal
SF-268 CNS = system: SF-268 CNS
SF-295 CNS = system: SF-295 CNS
SF-539 CNS = system: SF-539 CNS
UACC-257 melanoma = system: UACC-257 melanoma
M14 melanoma = system: M14 melanoma
HCT-15 colon = system: HCT-15 colon
HT29 colon = system: HT29 colon
SNB-75 CNS = system: SNB-75 CNS
SNB-19 CNS = system: SNB-19 CNS
U251 CNS = system: U251 CNS
PC-3 prostate = system: PC-3 prostate
SK-MEL-5 melanoma = system: SK-MEL-5 melanoma
UACC-62 melanoma = system: UACC-62 melanoma
SK-MEL-28 melanoma = system: SK-MEL-28 melanoma
LOX IMVI melanoma = system: LOX IMVI melanoma

Row | Compound | growth (DU-145 prostate) | growth (K-562 leukemia) | growth (MALME-3M melanoma) | growth (MDA-MB-231 breast) | growth (RXF 393 renal) | growth (SF-268 CNS) | growth (SF-295 CNS) | growth (SF-539 CNS) | growth (UACC-257 melanoma) | growth (M14 melanoma) | growth (HCT-15 colon) | growth (HT29 colon) | growth (SNB-75 CNS) | growth (SNB-19 CNS) | growth (U251 CNS) | growth (PC-3 prostate) | growth (SK-MEL-5 melanoma) | growth (UACC-62 melanoma) | growth (SK-MEL-28 melanoma) | growth (LOX IMVI melanoma)
1 | O=[N+]([O-])c1cc([N+](=O)[O-])c(C(F)(F)F)cc1NN=C(c1ccc(O)cc1)c1ccc(O)cc1 | 114% | 103% | 117% | 83.2% | -57.8% (active) | 88% | 110% | -64.7% (active) | -61% (active) | -47.8% (active) | 13.7% | 91.6% | 92.7% | -4.43% (active) | 26.2% | 51.1% | -96.7% (active) | 60.6% | 94.8% | 
2 | COc1ccc(OC)c(NC=O)c1 | 105% | 99.8% | 107% | 106% | 103% | 99.6% | 106% | 103% | 102% | 103% | 103% | 99.4% | 100% | 106% | 88.2% | 105% | 110% | 99.7% | 115% | 100%
3 | O=C(NCCO)c1cccnc1 | 109% | 95.2% | 105% | 112% | 112% | 100% | 101% | 101% | 87.7% | 104% | 113% | 91.5% | 92.9% | 101% | 92.7% | 83.4% | 96% | 105% | 106% | 95%
4 | Cc1cc(SC#N)ncn1 | 112% | 95.1% | 100% | 93.3% | 105% | 111% | 128% | 103% | 103% | 108% | 102% | 108% | 86.7% | 103% | 103% | 107% | 100% | 93.5% | 114% | 93.7%
5 | C=C(C)C1CCC2(C(=O)O)CCC3(C)C(CCC4C5(C)CCC(OC(=O)NCc6ccccc6)C(C)(C)C5CCC43C)C12 (centres undefined) | 56.2% | 28.5% | 72.1% | 53.6% | 60.2% | 65.4% | 41.9% | 53.5% | 29.3% | 45.6% | 40.8% | 43.5% | 75.7% | 65.4% | 40.6% | 41.2% | 28.4% | 33.9% | 61.5% | 
6 | O=C(Nc1ccc(Oc2ccc(F)cc2)c(Cl)c1)c1cnccn1 | 79.5% | 21.1% | 70.1% | 58.7% | 72.3% | 72.2% | 72.9% | 67.1% | 79.8% | 92.4% | 47.7% | 23.7% | 47.7% | 63.7% | 38.2% | 76% | 49.5% | 50.3% | 76.9% | 51.5%
7 | CC(C)C1=NOC(=O)C1=Cc1cn(-c2ccccc2)nc1-c1ccc(Br)cc1 | 92.9% | 43.4% | 87.7% | 91.5% | 70.3% | 102% | 96.8% | 78.5% | 100% | 76.6% | 74.3% | 60.3% | 65.6% | 90.3% | 73.7% | 82.3% | 97.2% | 76.1% | 83.4% | 26.4%
8 | CC(C)CSc1ncnc2nc[nH]c12 | 100% | 102% | 104% | 98.3% | 92.3% | 91.5% | 103% | 88.4% | 98.4% | 98.4% | 97.2% | 99.5% | 101% | 93.8% | 103% | 81.7% | 95.6% | 84.8% | 101% | 
9 | Cn1cc(-c2noc(C(=O)c3cn(C)c4ncc(Br)cc34)n2)c2ccccc21 | 100% | 102% | 80.5% | 79.1% | 104% | 94.6% | 101% | 87.1% | 96.7% | 99.4% | 97.7% | 105% | 77.9% | 96.6% | 93.8% | 92.3% | 95.6% | 89.3% | 101% | 
10 | Cc1ccc(S(=O)(=O)Oc2ccc([N+](=O)[O-])cc2[N+](=O)[O-])cc1 | 116% | 29% | 63.6% | 94.3% | 111% | 96.5% | 108% | 93.6% | 86.2% | -8.49% (active) | 19% | 98.2% | 98.9% | 110% | 94.4% | 83.6% | 76.5% | 82.5% | 113% | 
11 | CCOC(=O)C1=C(C(=O)c2ccc(Br)cc2)C(c2ccc(Br)cc2)NC(=S)N1 (centres undefined) | 113% | 106% | 107% | 109% | 109% | 98.6% | 102% | 99.5% | 109% | 97.2% | 99% | 104% | 93.1% | 100% | 95.8% | 98.1% | 103% | 94.8% | 105% | 94%
12 | COC(=O)C(=Cc1ccccc1[N+](=O)[O-])C(=O)OC | -45.6% (active) | -12% (active) | 25.2% | 48% | -29.1% (active) | 0.377% (active) | 97.1% | 58.1% | 57.1% | 32% | 19.8% | 21.3% | 33.5% | 88.9% | 23.7% | 40.4% | 49.1% | 19.6% | 36.4% | 10.7%
13 | CCNC(=O)N1CCc2c(Cl)c3c(c(OC)c2[C@@H]1[C@H]1OCc2c1ccc(OC)c2OC)OCCO3 | 10.9% | 10.4% | 29.6% | 43.2% | -39.8% (active) | 45.3% | 8.12% (active) | -41.3% (active) | 55.3% | 1.38% (active) | 26.5% | 13.3% | 1.79% (active) | 30.8% | 26.1% | 20.8% | 11.4% | 22.2% | 54.3% | 27.5%
14 | COC(=O)[C@H](CC(C)C)NC(=O)NC(=O)NC(=O)CI | 109% | 2.16% (active) | -57% (active) | 33.4% | 64.1% | 85% | 88.8% | 77.2% | 98.2% | 63.5% | -36% (active) | -43.2% (active) | 102% | 92% | 90.6% | 78.3% | 92.6% | 86.4% | 89.6% | -78.6% (active)
15 | CC(C)[C@H]1CCC2=C3CC[C@]45OC(=O)[C@@]6(CCC(C)(C)C[C@H]64)CC[C@@]5(C)[C@]3(C)CC[C@@]21C | 83.3% [100 µM] | 45.3% [100 µM] | 91.6% [100 µM] | 61.2% [100 µM] | 78.6% [100 µM] | 75.6% [100 µM] | 88.7% [100 µM] | 71.6% [100 µM] | 77.1% [100 µM] | 86.3% [100 µM] | 85.8% [100 µM] | 42.2% [100 µM] | 30.4% [100 µM] | 71.6% [100 µM] | 66.5% [100 µM] | 39.3% [100 µM] | 42.6% [100 µM] | 59.3% [100 µM] | 87.4% [100 µM] | 78.8% [100 µM]
16 | O=C1CC(c2ccc3c(c2)OCO3)Nc2ccccc21 (centres undefined) | 7.64% (active) | 12.4% | 46% | 38.9% | -22% (active) | 43.1% | 4.53% (active) | 0.134% (active) | 42.3% | -15.8% (active) | 22% | 4.29% (active) | 7.16% (active) | 33.2% | 15% | 16.8% | 18.9% | 20.1% | 47.5% | 
